According to paper PMC5700166:
Where a chain is given by its changes, count along the chain named.

How the values were obtained:
Experiment in all cases: protein-binding microarray (PBM); PBM: ~300 nM protein, 6 mM HEPES pH 7.8, 80 mM KCl, 0.5 mM EDTA, 0.5 mM EGTA, 6% glycerol, 35 ng/ul poly-dIdC, 1% milk, 1 h, room temperature; Ap Aiptasia and Nv Nematostella (sea anemones) / Co Capsaspora / Aq Amphimedon (sponge) / Dm Drosophila / Hu human; RHD is the Rel homology domain; high values mean tight binding
Conditions in all cases: dsDNA, one strand shown
GST-Ap-NF-kB RHD = target: T1, GST-Ap-NF-kB RHD (Exaiptasia pallida (Aiptasia), UniProt A0A913YAJ5 2-422)
T1 sequence: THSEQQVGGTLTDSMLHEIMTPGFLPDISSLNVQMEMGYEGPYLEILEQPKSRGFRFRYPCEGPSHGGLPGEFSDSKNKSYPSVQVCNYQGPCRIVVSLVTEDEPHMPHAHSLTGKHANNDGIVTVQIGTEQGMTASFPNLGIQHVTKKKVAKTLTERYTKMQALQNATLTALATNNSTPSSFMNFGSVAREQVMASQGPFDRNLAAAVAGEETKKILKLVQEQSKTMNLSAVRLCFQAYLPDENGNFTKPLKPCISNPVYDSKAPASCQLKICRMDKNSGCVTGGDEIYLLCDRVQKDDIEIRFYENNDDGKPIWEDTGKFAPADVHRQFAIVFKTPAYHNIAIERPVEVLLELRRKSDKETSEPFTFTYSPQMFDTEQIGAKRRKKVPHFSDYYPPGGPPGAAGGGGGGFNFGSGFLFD

[1] = target: T2, GST-Nv-NF-kB (Cys allele) (Nematostella vectensis, UniProt E5G601 2-411)
T2 sequence: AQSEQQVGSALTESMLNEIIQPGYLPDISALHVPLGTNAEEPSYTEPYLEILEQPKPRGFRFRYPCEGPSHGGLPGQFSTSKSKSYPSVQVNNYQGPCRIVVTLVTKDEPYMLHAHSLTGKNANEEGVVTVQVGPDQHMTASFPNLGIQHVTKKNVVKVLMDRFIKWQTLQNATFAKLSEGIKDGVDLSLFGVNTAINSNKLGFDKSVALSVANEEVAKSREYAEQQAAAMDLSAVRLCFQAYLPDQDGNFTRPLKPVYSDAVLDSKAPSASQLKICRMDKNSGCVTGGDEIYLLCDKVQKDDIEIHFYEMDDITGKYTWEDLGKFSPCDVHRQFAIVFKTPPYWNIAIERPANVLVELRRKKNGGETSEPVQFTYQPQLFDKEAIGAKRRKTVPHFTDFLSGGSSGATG

GST-Dm-Relish = target: T3, GST-Dm-Relish (Drosophila melanogaster, UniProt Q94527 99-473)
T3 sequence: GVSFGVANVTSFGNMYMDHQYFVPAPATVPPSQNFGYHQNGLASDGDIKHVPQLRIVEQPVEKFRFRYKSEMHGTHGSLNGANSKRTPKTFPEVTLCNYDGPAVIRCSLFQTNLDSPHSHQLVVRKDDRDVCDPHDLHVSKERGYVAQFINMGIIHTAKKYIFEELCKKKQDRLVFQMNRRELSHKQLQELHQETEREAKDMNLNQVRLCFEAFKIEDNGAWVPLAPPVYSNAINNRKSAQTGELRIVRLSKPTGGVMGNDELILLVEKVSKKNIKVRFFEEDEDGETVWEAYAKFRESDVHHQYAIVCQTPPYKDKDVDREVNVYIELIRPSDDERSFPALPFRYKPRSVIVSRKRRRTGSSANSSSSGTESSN

GST-Aq-NF-kB = target: T4, GST-Aq-NF-kB (Amphimedon queenslandica, UniProt A9Y5G7 2-389)
T4 sequence: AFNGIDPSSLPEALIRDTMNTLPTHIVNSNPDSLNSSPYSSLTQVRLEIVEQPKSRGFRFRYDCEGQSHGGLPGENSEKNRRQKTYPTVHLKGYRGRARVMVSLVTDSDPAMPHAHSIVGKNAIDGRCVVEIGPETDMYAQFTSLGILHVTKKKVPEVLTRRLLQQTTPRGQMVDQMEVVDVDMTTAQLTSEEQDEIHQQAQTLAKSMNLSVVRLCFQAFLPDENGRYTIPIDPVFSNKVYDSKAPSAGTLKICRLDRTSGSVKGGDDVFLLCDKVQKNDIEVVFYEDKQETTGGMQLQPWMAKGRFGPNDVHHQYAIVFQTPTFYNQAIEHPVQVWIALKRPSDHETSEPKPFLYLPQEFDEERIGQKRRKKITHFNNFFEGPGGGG

GST-Hu-p50 = GST-Hu-p50 (Homo sapiens, UniProt P19838 7-356)
Sequence of GST-Hu-p50 (P19838 7-356): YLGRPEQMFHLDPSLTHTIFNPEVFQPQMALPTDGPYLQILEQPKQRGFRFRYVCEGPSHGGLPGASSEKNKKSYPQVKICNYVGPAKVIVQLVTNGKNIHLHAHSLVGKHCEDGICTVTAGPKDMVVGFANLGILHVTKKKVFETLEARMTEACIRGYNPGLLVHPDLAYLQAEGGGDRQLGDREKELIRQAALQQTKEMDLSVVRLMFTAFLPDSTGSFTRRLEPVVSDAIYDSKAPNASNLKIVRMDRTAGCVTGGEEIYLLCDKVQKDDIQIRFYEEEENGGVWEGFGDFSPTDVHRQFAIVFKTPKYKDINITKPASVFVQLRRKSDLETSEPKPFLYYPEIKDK

[2] = target: T5, GST-Nv-NF-kB (Ser allele) (Nematostella vectensis, UniProt A7UNT2 2-411)
T5 sequence: T2 sequence with Q21R, C66S, S207N, E215Q, V217A, E225K, A268E, D399E

GST-Co-NF-kB = target: T6, GST-Co-NF-kB (Capsaspora owczarzaki, UniProt F1ARL5 200-546)
T6 sequence: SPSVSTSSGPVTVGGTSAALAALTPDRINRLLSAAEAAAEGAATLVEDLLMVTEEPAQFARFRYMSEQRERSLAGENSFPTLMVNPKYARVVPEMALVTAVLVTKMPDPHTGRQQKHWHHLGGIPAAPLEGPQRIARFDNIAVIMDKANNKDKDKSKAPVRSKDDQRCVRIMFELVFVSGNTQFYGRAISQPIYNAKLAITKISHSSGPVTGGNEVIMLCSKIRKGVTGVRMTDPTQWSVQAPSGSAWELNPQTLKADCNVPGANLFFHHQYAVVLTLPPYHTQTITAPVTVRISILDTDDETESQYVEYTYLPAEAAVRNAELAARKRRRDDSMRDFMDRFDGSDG

Sequence | binding signal (GST-Ap-NF-kB RHD) | binding signal [1] | binding signal (GST-Dm-Relish) | binding signal (GST-Aq-NF-kB) | binding signal (GST-Hu-p50) | binding signal [2] | binding signal (GST-Co-NF-kB)
CCGATTAACATCAGAAAAACACCTGATGTTAATCGGGTCTTGATTCGCTTGACGCTGCTG | 2.56 z-score | 3.55 z-score | 3.66 z-score | 3.91 z-score | 5.37 z-score |  | 
CCGATTAACATCATTCCGGGAAATGATGTTAATCGGGTCTTGATTCGCTTGACGCTGCTG |  | 2.87 z-score |  | 1.95 z-score | 1.99 z-score | 3.44 z-score | 2.74 z-score
CCGATTAACATCAAAATTTACCATGATGTTAATCGGGTCTTGATTCGCTTGACGCTGCTG |  |  | 2.43 z-score | 1.07 z-score | 2.22 z-score | 2.56 z-score | 
CCGATTAACATCAAGAATTTTCCTGATGTTAATCGGGTCTTGATTCGCTTGACGCTGCTG |  |  |  | 1.12 z-score | 1.25 z-score | 1.03 z-score | 
CCGATTAACATCAAAAACTTTCCTGATGTTAATCGGGTCTTGATTCGCTTGACGCTGCTG |  |  | 2.34 z-score | 2.68 z-score | 1.25 z-score | 1.54 z-score | 
CCGATTAACATCAAAATTTACCGTGATGTTAATCGGGTCTTGATTCGCTTGACGCTGCTG |  | 1.63 z-score | 3.37 z-score | 2.12 z-score | 2.17 z-score | 3.7 z-score | 1.05 z-score
CCGATTAACATCACCACCACCCCTGATGTTAATCGGGTCTTGATTCGCTTGACGCTGCTG | 1.55 z-score |  | 1.39 z-score | 1.75 z-score | 2.36 z-score |  | 2.34 z-score
CCGATTAACATCAGTGGGAAACATGATGTTAATCGGGTCTTGATTCGCTTGACGCTGCTG |  | 1.93 z-score |  | 2.03 z-score | 1.25 z-score | 1.79 z-score | 3.12 z-score
CCGATTAACATCAAATTTCCGGGTGATGTTAATCGGGTCTTGATTCGCTTGACGCTGCTG |  |  |  | 1.44 z-score | 1.02 z-score | 1.31 z-score | 1.32 z-score
CCGATTAACATCAGGTAAATACCTGATGTTAATCGGGTCTTGATTCGCTTGACGCTGCTG |  | 2.06 z-score | 4.77 z-score | 4.2 z-score | 2.11 z-score | 3.12 z-score | 
CCGATTAACATCAAAATTTTTCCTGATGTTAATCGGGTCTTGATTCGCTTGACGCTGCTG |  |  | 2.86 z-score | 1.46 z-score | 1.87 z-score | 1.42 z-score | 1.06 z-score
CCGATTAACATCAAAATTTGCCCTGATGTTAATCGGGTCTTGATTCGCTTGACGCTGCTG |  |  |  | 1.61 z-score | 1.54 z-score | 1.28 z-score | 1.18 z-score
CCGATTAACATCAAAAATTACCATGATGTTAATCGGGTCTTGATTCGCTTGACGCTGCTG |  | 1.73 z-score | 3.14 z-score | 1.73 z-score | 2.52 z-score | 3.14 z-score | 
CCGATTAACATCAGGATTTGCCCTGATGTTAATCGGGTCTTGATTCGCTTGACGCTGCTG |  | 1.25 z-score |  | 3.5 z-score | 1.37 z-score |  | 
CCGATTAACATCAGACCCCCCCCTGATGTTAATCGGGTCTTGATTCGCTTGACGCTGCTG | 5.15 z-score |  | 4.7 z-score | 4.8 z-score | 4.03 z-score |  | 4.59 z-score
CCGATTAACATCAGAAATTGCCCTGATGTTAATCGGGTCTTGATTCGCTTGACGCTGCTG |  | 1.33 z-score |  | 2.44 z-score | 1.68 z-score |  | 
